Among the data in PubChem BioAssay AID602332 (National Center for Advancing Translational Sciences (NCATS), 2012) are activation and Potency values, retold here.

Molecules are shown by their SMILES. Several values for one entry are separate records, joined by “and”; a condition that tells them apart may be missing. Equal entries are not always repeated. The campaign covered roughly 420,000 compounds. About 75 (0.02%) were called active. Many of the other results were omitted from the sample, so actives are more common in it than they were. Where a structure was tested more than once in an assay, its records may differ in their call. A number with no mark means an inactive call. Calls come from the whole dose curve; as a rule, active = well fitted activation curve with a large enough effect; inconclusive = small, poorly fitted or top-dose-only effect; inactive = no such curve, though single readings can be large or run the other way.
Potency is the fitted concentration of half-maximal effect.

This assay in a line: qHTS for Inducers of the Endoplasmic Reticulum Stress Response (ERSR) in Human Glioma: qHTS. For activation: % of control where 0% means no effect. Note: nearly all actives have a fitted effect of over 35% in size. The following applies: U87-MG GRP78 promoter luciferase reporter, 16 h; activation: hits give high values. From the text: Primary protein unfolding takes place for many diseases, including diabetes and hypoxia, , and triggers a reaction in the cells called ER stress response (ERSR). ). ERSR is designed as a repair mechanism, but ultimately leads to cell death via apoptosis if conditions triggering protein unfolding persist (1). The molecular clue to ERSR activation is the enhancement of the expression of key molecular chaperones, including the glucose regulated protein (GRP) 78. GRP78 is the main sensor for protein folding and the main actuator of the ERSR.
In a collaboration between the Southern Research Institute and the NIH Chemical Genomics Center, a cell based screen was developed that reliably uses GRP78 as a sensor to identify small molecules as inducers of ERSR. In resting conditions, GRP78 binds proteins and acts as a natural repressor. Once unfolded proteins are present in the ER, GRP78 releases some of the repressors and binds to the unfolded proteins. The release of the repressors executes the ERSR program. Using a human glioma cell line in a miniaturized, luminescent format, a high-throughput screen was developed to identify actuators of the ERSR.
(1) Soboloff, J. and S. A. Berger (2002). "Sustained ER Ca2+ depletion suppresses protein synthesis and induces activation-enhanced cell death in mast cells." J Biol Chem 277(16): 13812-20.
NIH Chemical Genomics Center [NCGC]
NIH Molecular Libraries Probe Centers Network [MLPCN]
Assay Submitter (PI): Maurizio Grimaldi, Southern Research Institute
Stable transfected human glioma cell line, U87-MG, are dispensed at density 1000 cells/well into Greiner white solid bottom 1536-well assay plates. Compounds are transferred via Kalypsys pin tool equipped with 1536-pin array (10nl slotted pins, V&P Scientific, San Diego, CA). The assay plates will be incubated for 16 hours and developed by adding appropriate quantities of the Promega Bright Glo reagent. The plates will be incubated at room temperature for 10 minutes prior to being transferred into a ViewLux high-throughput CCD imager (PerkinElmer), wherein end-point measurements of luminescence are acquired.
For orientation: Quantitative high-throughput screening tests each substance at several concentrations.
As for `C[C@@H]1O[C@@H](OC[C@H]2O[C@@H](Oc3c(-c4cccc(O)c4O)oc4cc(O)cc(O)c4c3=O)[C@H](O)[C@@H](O)[C@@H]2O)[C@H](O)[C@H](O)[C@H]1O`, the activation was -4.32%. Still for that read-out and setting: as for `COC(=O)C1=C(C)N(Cc2ccccc2)C2=C3C(=O)N(c4ccccc4)C(=O)C3[C@@](O)(C(=O)OC)C(=O)N2C1c1ccccc1` (stereo partly specified), the figure is -1.87% and -3.39%; as for `O=C(NCC1(N2CCCCC2)CCCCC1)c1ccc(NS(=O)(=O)c2ccc(F)cc2)cc1`, -3.09%; as for `C[C@]12CC[C@@H]3C(=CCc4cc(O)ccc43)[C@@H]1CCC2=O`, 2.61%.

As to `CC1(C)[C@H](O[C@H]2O[C@H](C(=O)O)[C@@H](O)[C@H](O)[C@H]2O[C@@H]2O[C@H](C(=O)O)[C@@H](O)[C@H](O)[C@H]2O)CC[C@@]2(C)[C@H]1CC[C@]1(C)[C@H]2C(=O)C=C2[C@H]3C[C@@](C)(C(=O)O)CC[C@]3(C)CC[C@]21C`, the activation is -2.51%.

In the case of `C(=Nc1ccc(/C=C/c2ccnc3ccccc23)cc1)Nc1ccc(/C=C/c2ccnc3ccccc23)cc1`, the activation was -10.1%. For `CCC1CN(CCNC(=O)c2cccnc2C)Cc2cc(OC)ccc2O1` (stereo unspecified), the activation was -0.134%.

Regarding `C=CCOC(=O)C(C(C)=O)C(NC(=O)OC)c1ccccc1` (stereo unspecified), the activation is -3.7%. As to `c1ccc(CN2CCN(Cc3ccc4c(c3)CN(Cc3c[nH]c5ccccc35)CCO4)CC2)nc1`, the activation is -3.67%. Turning to `CC(=O)/C(C)=N\O`, the activation is -3.3%. On the same count and under the same terms, as for `Cc1cc2oc(=O)cc(-c3ccccc3)c2c(C)c1/C=C/c1ccc(F)cc1`, the figure is -1.4%; as for `Cc1ccc(-c2ccnc(-n3ncc(C(=O)N(C)Cc4cccc5ncccc45)c3C3CC3)n2)o1`, -4.64%; as for `FC(F)(F)c1cccc(-c2cn[nH]c2C2CCCN(Cc3cccn3-c3ccccn3)C2)c1` (stereo unspecified), -5.05%. Still for that read-out and setting: as for `Cc1cc[n+](C2CCCCC2)cc1`, the figure is 0.895%. Regarding `COc1c(O)cc2oc(-c3ccc(O)c(O)c3)cc(=O)c2c1O`, the Potency is 20 µM (active). Turning to `CC(=O)Nc1cc(C(=O)N2CCc3c(Cl)cccc3C2)cc2ncn(CCc3ccccn3)c12`, the activation was -1.89%.

Consider `COc1ccc(-n2c(CNC(=O)c3cc(C(F)(F)F)ccc3Cl)nnc2SC)cc1`, for which the activation was -6.93%. As for `COc1cccc(-c2cc(=O)c3cc(NC(=O)c4ccc(C)cc4)ccc3[nH]2)c1`, the activation was -1.6%. For `COc1cc(=O)n2c(c1C(=O)NC(C)c1ccco1)CCN(C(=O)c1cn3ccc(C)cc3n1)CC2` (stereo unspecified), the activation is -2.08%. Still for that read-out and setting: as for `CN1CCCCCC1C(=O)NCCN1Cc2ccccc2OC(c2ccsc2)C1` (stereo unspecified), the figure is -4.87%; as for `COc1ccc(/C=C/NC(=O)Cc2ccc(OC)c(OC)c2)cc1`, 0.885% and -3.87%; as for `O=C(O)c1ccc(/C=C2/SC(=S)N(c3cccc(C(F)(F)F)c3)C2=O)cc1`, 2.71%.

`Cc1c(C(=O)NCC2CCCN(C)C2)cnn1-c1nccc(-c2ccco2)n1` (stereo unspecified): the activation is -1.59%.

Turning to `CC(C)[C@@H](OCc1ccccc1)[C@H](C)/C=N\OC[C@@H](C)[C@H](OCc1ccccc1)C(C)C`, the activation is -2.4%.

As for `CCCC(=O)O[C@]1(C(=O)COC(=O)CC)CC[C@@H]2[C@@H]3CCC4=CC(=O)CC[C@]4(C)[C@H]3[C@@H](O)C[C@@]21C`, the activation was -2.74%. Consider `O=C(CCN1Cc2ccccc2OC(c2ccccc2)C1)N[C@@H]1CS(=O)(=O)C[C@H]1O` (stereo partly specified), for which the activation was -4.81%. The same measure, in the same setting: as for `O=C(C(=O)N1CCOc2ccc(CN3CCN(Cc4ccccn4)CC3)cc2C1)c1ccccc1`, the figure is -4.17%.

Take `CCCCc1nn(-c2ccccc2C(F)(F)F)c(=O)n1Cc1ccc(-c2ccccc2S(=O)(=O)NC(=O)c2sccc2C)cc1`: the activation was -2.91%. The same measure, in the same setting: as for `CCOC(=O)N1CCC(N2CCOc3ccc(CN4CCC(O)(c5cccnc5)CC4)cc3C2)CC1`, the figure is -2.68%.

With `Cc1cccc(CNc2ccnc(-c3cccnc3)n2)c1`, the activation was 6.2%. For the compound `COc1cc(=O)n2c(c1C(=O)N(C)Cc1nccs1)CCN(Cc1ccc(Cl)cc1)CC2`, the activation is -5.15%. Still for that read-out and setting: as for `CN1CCN(/[N+]([O-])=N/Oc2ccc([N+](=O)[O-])cc2[N+](=O)[O-])CC1`, the figure is 20.9%; as for `CC[C@H](C)[C@H](NC(=O)[C@@H](N)CCC(=O)O)C(=O)N[C@@H](CC(C)C)C(=O)N[C@@H](CC(=O)O)C(=O)N[C@H](C(=O)N1CCC[C@H]1C(=O)N[C@@H](CO)C(=O)N[C@H](C(=O)O)[C@@H](C)O)C(C)C`, -2.27%; as for `COc1ccc(C(=O)N2CCC3(CCCN(C(c4ccccc4)c4ccccc4)C3)CC2)cc1`, -2.87%. Still for that read-out and setting: as for `Cc1ccc(C(=O)Nc2cccc(-c3nc(CNC(=O)c4ccccc4-n4cccn4)c(C)o3)c2)s1`, the figure is -4.42%; as for `COc1cc(=O)n2c(c1C(=O)NC(C)c1ccco1)CCN(Cc1cc(C)cc(C)c1)CC2` (stereo unspecified), -3.17%.

In the case of `CCCS(=O)(=O)NCc1c(C)ncc2c1CCN(C(=O)c1ccc(F)c(F)c1)C2`, the activation was -4.76%. `COc1ccccc1C1CN(Cc2ccccc2O)Cc2ccccc2O1` (stereo unspecified): the activation is -2.43%. As for `N#C/C(=C\c1ccc(O)c(O)c1)C(=O)NCc1ccccc1`, the Potency was 25.1 µM (active); the activation was 7.31% and 13.4% and 3.72%.

With `CC1O[C@@H](Oc2c(-c3ccc(O)c(O)c3)oc3cc(O)cc(O)c3c2=O)C(O)C(O)C1O` (stereo partly specified), the activation was -2.63%. Consider `CC(C)(C)c1ccc(C(=O)C[N+]2(C)CCCc3ccccc32)cc1` (stereo unspecified), for which the activation was -4.17%. Still for that read-out and setting: as for `CN1[C@H]2CC(OC(=O)[C@@H](CO)c3ccccc3)C[C@H]1[C@H]1O[C@H]12` (stereo partly specified), the figure is -4%. Same read-out and setting: as for `COCC(=O)Nc1cc(C(=O)N2CCCC(c3ccccc3)CC2)c2c(c1)nc(-c1ccncc1)n2C` (stereo unspecified), the figure is 1.99%. Same read-out and setting: as for `COc1c(O)c2c(=O)cc(OC)c3c4c(OC)cc(=O)c5c(O)c(OC)c6c(c(c1C[C@@](C)(O)[C@H]6C(C)=O)c23)c54`, the figure is -6.89%; as for `Cc1c(S(=O)(=O)O)oc2c1C(=O)C(=O)c1c-2ccc2c1CCCC2(C)C`, -3.94%; as for `CN(C)c1ccc(CN2CCOc3ccc(CN4CCC(O)(c5cccnc5)CC4)cc3C2)cc1`, -1.82%.

For the compound `C[C@@H]1CN(Cc2ccc3c(c2)CN(Cc2ccc(Oc4ncccn4)cc2)CCO3)C[C@H](C)O1`, the activation is -2.33%. As to `CCOC(=O)N1CCN(Cc2ccc3c(c2)CN(C(=O)c2cccc(-n4cccn4)c2)CCO3)CC1`, the activation was -2.17%. Still for that read-out and setting: as for `COC(=O)C(C(=O)OC)[C@@H]1CCCC(=O)C1`, the figure is -5.46%; as for `CCC1(C2CCN(Cc3cccnc3)CC2)NC(=O)N(CC2COc3ccccc3O2)C1=O` (stereo unspecified), -3.69%; as for `O=C1OC(C(O)CO)C(O)=C1O` (stereo unspecified), -2.25%. Same read-out and setting: as for `Cc1cnc(C)c(-c2cc(F)c3c(c2)CC(CNC(=O)c2cccc(Cn4cccn4)c2)O3)n1` (stereo unspecified), the figure is -2.2%; as for `OCC1CCCN(c2nc3cc4c(cc3cc2CNCc2cccs2)OCO4)C1` (stereo unspecified), -3.02%; as for `CCc1nc2cc(C(=O)NCC3CCS(=O)(=O)C3)cc(NC(=O)c3ccccc3OC)c2n1C` (stereo unspecified), -5.29%. Turning to `N#C/C(=C\c1ccc(O)c(O)c1)C(N)=O`, the activation was -0.645% and -1.72%. As to `CCC1CN(CCNC(=O)c2cccc(C)n2)Cc2cc(OC)ccc2O1` (stereo unspecified), the activation was -0.701%. Same read-out and setting: as for `CN(C)c1ccc(/C=C/c2sc3ccccc3[n+]2CCCCBr)cc1`, the figure is -6.95%; as for `O=C(C[n+]1ccncc1)c1ccc2c(c1)CCCC2`, -0.663%; as for `CC(C)CN1CCc2nc(-c3ccccc3)c3c(c2C1)COC(C)C3` (stereo unspecified), -2.93%. Still for that read-out and setting: as for `COc1ccc(CN2CCOc3c(cc(-c4ncc(C(F)(F)F)cc4Cl)cc3OCC3CCCO3)C2)c(O)c1` (stereo unspecified), the figure is -0.626%; as for `CCOC(OCC)OCC`, 3.31%. The same measure, in the same setting: as for `Cc1cnc(C(=O)N2CCOc3ccc(CN4CCCC(C(=O)c5cccnc5)C4)cc3C2)[nH]1` (stereo unspecified), the figure is -3.36%; as for `COc1cccc(CN2CCC3(CC2)c2ccccc2[C@@H](NC(=O)c2ccccc2OC)[C@@H]3O)c1`, -2.93%. Consider `COc1ccc(COC(=O)N/N=C2/C[C@@H](O)[C@@H](O)[C@@H]3[C@@H]4C(=O)N([C@@H](C)c5ccccc5)C(=O)[C@H]4CC[C@@H]23)cc1`, for which the activation is -1.75%.

As for `COCc1c(C(=O)NC2CCCCC2)cnn1-c1nccc(-c2ccccc2OC)n1`, the activation is 0.854%.
